Assay results taken from PubChem BioAssay AID1671192 (National Center for Advancing Translational Sciences (NCATS), 2021).
Inconclusive results are not listed. Calls of active or inactive are those of the source. The call rests on the fitted dose curve; in most records, active means well fitted curve in the direction sought with a large enough effect; inconclusive means small, poorly fitted or top-dose-only effect, or another doubt; inactive means no such curve, though single readings can be large or run the other way.

Biological target: Polyunsaturated fatty acid lipoxygenase ALOX15 (Homo sapiens) (UniProt P16050)
Sequence (P16050 whole entry, looked up): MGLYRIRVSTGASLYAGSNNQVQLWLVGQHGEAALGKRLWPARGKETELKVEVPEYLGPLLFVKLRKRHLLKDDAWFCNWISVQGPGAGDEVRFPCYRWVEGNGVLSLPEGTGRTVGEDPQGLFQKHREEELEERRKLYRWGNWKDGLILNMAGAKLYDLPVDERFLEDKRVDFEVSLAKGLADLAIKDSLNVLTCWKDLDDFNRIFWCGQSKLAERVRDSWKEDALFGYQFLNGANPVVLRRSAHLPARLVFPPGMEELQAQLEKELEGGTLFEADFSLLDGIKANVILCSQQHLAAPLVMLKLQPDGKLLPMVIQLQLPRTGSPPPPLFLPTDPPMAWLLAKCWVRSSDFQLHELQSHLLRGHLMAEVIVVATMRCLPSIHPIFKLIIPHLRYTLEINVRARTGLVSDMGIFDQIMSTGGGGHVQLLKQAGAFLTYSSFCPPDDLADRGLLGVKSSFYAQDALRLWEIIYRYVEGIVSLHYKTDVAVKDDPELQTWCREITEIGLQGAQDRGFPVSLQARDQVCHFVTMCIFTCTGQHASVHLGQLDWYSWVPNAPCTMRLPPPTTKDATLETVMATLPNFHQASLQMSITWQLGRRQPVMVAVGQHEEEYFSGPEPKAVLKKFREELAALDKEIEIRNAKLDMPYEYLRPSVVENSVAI
Assay: Counterscreen qHTS for inhibitors of human arachidonate 12S-lipoxygenase (ALOX12): ALOX15 Assay
Conditions: purified ALOX15 enzyme activity; series mostly up to 110 µM
In short: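 Xylenol orange–ferric complex formation, read as the 573 nm to 405 nm absorbance ratio, tracks product from 50 uM arachidonic acid turned over for 30 min at RT. Enzyme is 40 nM ALOX15, pH 7.5 HEPES buffer, compound-preincubated 15 min.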

| SMILES | outcome |
| --- | --- |
| O=C(Nc1ccc(Cl)cc1Cl)c1c[nH]c2cccnc12 | inactive |
| O=C(c1ccccc1F)N1CC(Oc2ccc3c(c2)OCO3)C1 | inactive |
| O=C1NC(=NC2CCCC2)C2(CCCN(Cc3ccsc3)C2)N1c1cc(F)cc(F)c1 (stereo not drawn) | inactive |
| CNCc1ccccc1-c1ccccc1 | inactive |
| CNCc1ccccc1OC(F)(F)F | inactive |
| COc1ccc(CC(=O)N2Cc3ccccc3CC3(CCN(CC4CCNC4)C3)C2)cc1 (stereo not drawn) | inactive |
| c1ccc(CN2CC(Oc3ccc4c(c3)OCO4)C2)cc1 | inactive |
| O=C1NCc2ccccc2CC12CCCN2Cc1ccc(O)cc1O (stereo not drawn) | inactive |
| Cc1ccc(-c2cccc(CN)c2)c(C)c1 | inactive |
| O=C1NC(=NC2CCCC2)C2(CCN(CC3CC3)C2)N1c1cccnc1 (stereo not drawn) | inactive |
| CCCC(=O)N1Cc2ccccc2CC2(CCN(Cc3ccc(O)cc3)C2)C1 (stereo not drawn) | inactive |
| O=C1NC(=NC2CCCC2)C2(CCCN([S+](=O)([O-])c3cccc(C(F)(F)F)c3)C2)N1c1cc(F)cc(F)c1 (stereo not drawn) | inactive |
| COc1ccc(N2CC3CCC(C2)N3Cc2cccc(Cl)c2)cc1 | inactive |
| O=Cc1ccc(-c2cccc(O)c2)cc1 | inactive |
| CCc1ccccc1CN1CCCC12Cc1ccccc1CNC2=O (stereo not drawn) | inactive |
| C/C(=C\c1ccccc1)CN1CCCC12Cc1ccccc1CNC2=O (stereo not drawn) | inactive |
| COCCNC(=O)c1cc(-c2ccc(OC)cc2)nc2onc(C3CCNC3)c12 (stereo not drawn) | inactive |
| CN1CC(=O)N(C2CNC2)Cc2c(NCC3CC3)ncnc21 | inactive |
| COc1cccc([S+](=O)([O-])N2CCCC3(CC(c4cccnc4)=NO3)C2)c1 (stereo not drawn) | inactive |

| SMILES | outcome |
| --- | --- |
| COc1ccc(C(=O)N2CC(Oc3ccc4c(c3)OCO4)C2)cc1 | inactive |
| CN(C)C(=O)N1Cc2ccccc2OC2(CCN(C(=O)Cc3cnc[nH]3)CC2)C1 | inactive |
| CCc1nc2c(c(-c3ccc(OC)cc3)n1)CN([S+](=O)([O-])c1cccc(OC)c1)CC2 | inactive |
| C[C@H](C(=O)N1Cc2ccccc2CC2(CCN(Cc3ccncc3)C2)C1)c1ccccc1 (stereo partly drawn) | inactive |
| O=C1c2ccccc2CN1C1CCN(Cc2cccc3ccccc23)CC1 | inactive |
| Cc1cc(C)cc(-c2ccc(CN3CCCC(c4nc5ccc(F)cc5c(=O)[nH]4)C3)cc2)c1 (stereo not drawn) | inactive |
| Cn1cccc1CN1CCCCC12Cc1ccccc1CNC2=O (stereo not drawn) | inactive |
| CNC1CCOc2ccccc21 (stereo not drawn) | inactive |
| COC[C@@H]1CCCN1c1ncnc2c1CN(C1CCCNCC1)C(=O)CN2C (stereo partly drawn) | inactive |
| CC[C@@H](Nc1ncnc2c1CN(C1CCCNCC1)C(=O)CN2C)c1ccccc1 (stereo partly drawn) | inactive |
| COCCNC(=O)c1cc(C)nc2onc(C3CCNC3)c12 (stereo not drawn) | inactive |
| Cc1cc(C(=O)NCc2ccncc2)c2c(C3CCNCC3)noc2n1 | inactive |
| O=c1[nH]c(C2CCCN(Cc3cccc(-c4cccs4)c3)C2)nc2ccc(F)cc12 (stereo not drawn) | inactive |
| CCCC(=O)N1Cc2ccccc2CC2(CCCCN2Cc2ccccn2)C1 (stereo not drawn) | inactive |
| CNC(=O)c1cn2c(n1)CN(C(=O)OC)CC2 | inactive |
| Cc1ccc(CCN2CCC3(Cc4ccccc4CNC3=O)C2)cc1 (stereo not drawn) | inactive |
| O=C(NC1CCCC1)c1cc(C2CC2)nc2onc(C3CCCN3)c12 (stereo not drawn) | inactive |
| CC(=O)NC1CC2(CCN(C(=O)CCCNC(=O)OC(C)(C)C)CC2)Oc2ccccc21 (stereo not drawn) | inactive |
| COc1ccc(C(=O)N2CCn3c(nnc3C3CCNCC3)C2)cc1 | inactive |
